Assay results published in PubChem BioAssay AID2161 (National Center for Advancing Translational Sciences (NCATS), 2009).
Values joined by “and” are separate entries in the source; they are usually repeats but may differ in a detail not shown here. Identical values can stand only once. The list shows a part of the results. A number with no mark means an inactive call. Active and inactive are the calls of the source. Calls come from the whole dose curve; as a rule, active = well fitted inhibition curve with a large enough effect; inactive = no such curve, though single readings can be large or run the other way.

Target: Papain (Carica papaya) (UniProt P00784)
Sequence (P00784 whole entry, looked up): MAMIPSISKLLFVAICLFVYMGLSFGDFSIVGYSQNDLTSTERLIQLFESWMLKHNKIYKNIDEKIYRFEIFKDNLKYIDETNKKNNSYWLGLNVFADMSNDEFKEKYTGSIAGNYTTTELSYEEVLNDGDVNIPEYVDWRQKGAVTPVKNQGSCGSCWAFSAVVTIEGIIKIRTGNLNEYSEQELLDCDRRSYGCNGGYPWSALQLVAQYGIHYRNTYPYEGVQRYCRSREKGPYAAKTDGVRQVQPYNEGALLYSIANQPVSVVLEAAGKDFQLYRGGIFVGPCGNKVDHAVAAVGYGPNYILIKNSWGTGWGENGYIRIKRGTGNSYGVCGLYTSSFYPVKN
Experiment: qHTS Assay for Inhibitors of Papain: Counterscreen for Cruzain Assay
Settings: purified papain, Z-FR-AMC fluorescence cleavage; max response, negative = inhibition: hits give low values
From the text: Assay Provider: Shoichet, Brian; University of California, San Fancisco Screening Center PI: Austin, C.P. Screening Center: NIH Chemical Genomics Center [NCGC] The following papain assay is a counterscreen for a related protein cruzain (AID: 1478). Cruzain is a cysteine protease from the tropical parasite Trypanosoma cruzi. Activity against papain was used to help prioritize chemical series active against cruzain. Papain is a closely related cysteine protease known to utilize the same Z-FR-AMC fluorogenic substrate as cruzain. The fluorogenic assay used for cruzain was utilized here as well, with the exception of the reducing agent, which was 5 mM cystein here instead of DTT. Fluorogenic coumarin-based Z-FR-AMC substrate was used; proteolytic cleavage releases AMC, whose fluorescence is measured at 360 nm excitation and 450 nm emission. Purified papain was supplied by the labs of Profs. James McKerrow and Brian Shoichet, UC San Francisco. This assay had 0.01% Triton X-100 concentration.
Buffer: 100 mM Sodium Acetate, pH 5.5, 5 mM DTT, Triton X-100 concentration: 0.01%. Reagents/Controls: Buffer in columns 3 and 4 as negative control (no enzyme). Substrate solution: 2 uM final concentration of Z-FR-AMC (catalog number I-1160, Bachem) dispensed throughout the plate. Enzyme: 12 nM Papain final concentration. Assay Steps: Three uL of enzyme or buffer were dispensed to 1536-well Greiner black solid bottom plates. Compounds and controls (23 nL) were transferred via Kalypsys PinTool. The plates were incubated for 15 min at room temperature, and then 1 uL of substrate solution was added to start the reaction. The plates were immediately transferred to and read 4 times every 30 seconds for 2 min on ViewLux High-throughput CCD imager (Perkin-Elmer) using 360 nm excitation and 450 nm emission fluorescence protocol. The fluorescence intensity difference between the third and the first time points (time lapse of 60 seconds) was used to compute reaction progress. Data was normalized to neutral (no compound) and negative (no enzyme) controls.
Note: nearly all actives have a fitted effect of over 35% in size.
Potency is the fitted concentration of half-maximal effect.
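Throughout, for max response, negative = inhibition: 0% = no-compound wells and -100% = no-enzyme wells.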

Q: How did the max response, negative = inhibition turn out when `c1ccc2cc3c(NCCN4CCOCC4)ccnc3cc2c1` was run?
A: -50.2%

Q: How did the Potency turn out when `CCN(CC)c1nc(C#N)nc(OC)n1` was run?
A: 5.01 µM (active)

Q: Which max response, negative = inhibition does the source give for `O=C1OC(/C=C/c2ccccc2)=NC/1=C/c1ccco1` here?
A: -2.34%

Q: With `C=CCNC(=O)c1ccc2nc(-c3ccco3)c(-c3ccco3)nc2c1` as the molecule, how does the max response, negative = inhibition read?
A: -64.7%

Q: Which max response, negative = inhibition does the source give for `Cn1c(C(=O)NCCN2CCc3ccccc3C2)cc2c(=O)[nH]c3ccccc3c21` here?
A: -20.9%

Q: How did the max response, negative = inhibition turn out when `O=C(OCN1C(=O)c2ccccc2C1=O)/C(=C\c1ccco1)NC(=O)c1ccccc1` was run?
A: -35.6%

Q: For `CC(C)C[C@H](NC(=O)[C@@H]1O[C@H]1C(=O)O)C(=O)NCCCCN=C(N)N`, which Potency is on record?
A: 0.01 µM (active)

Q: Which max response, negative = inhibition does the source give for `Cc1ccc(SCCC(=O)OCC(=O)Nc2ncc(Cl)cc2Cl)cc1` here?
A: -6.29%

Q: With `N#Cc1nc(Nc2cccc(Cl)c2)nc(NC2CCCC2)n1` as the molecule, how does the Potency read?
A: 0.891 µM (active)

Q: How did the Potency turn out when `N#Cc1nc(Nc2cc(F)cc(Cl)c2)nc(NC2CCCC2)n1` was run?
A: 1.12 µM (active)

Q: With `CCc1ccc(OCCCn2c(CCCNC(=O)C3CCCCC3)nc3ccccc32)cc1` as the molecule, how does the max response, negative = inhibition read?
A: -1.28%

Q: Which max response, negative = inhibition does the source give for `CCCCNC(=O)Cn1c(SCc2cccc(Cl)c2)nc2ccncc21` here?
A: -12%

Q: `C=CC(=O)c1ccc2ccccc2c1` was tested. Which Potency did it give?
A: 12.6 µM (active)

Q: For `Cc1ccc(-c2c3c(=O)n(C)c(=O)n(C)c3cn2-n2cnnc2)cc1`, which Potency is on record?
A: 28.2 µM (active)

Q: `N#Cc1nc(N)nc(N(c2ccccc2)c2ccccc2)n1` was tested. Which Potency did it give?
A: 8.91 µM (active) and 11.2 µM (active)
